The record followed here is PubChem BioAssay (NCI).

SMILES strings stand for the structures. About 79,000 compounds went through this panel and 15% of them were active in at least one assay; those are over-represented in the sample as a whole. Values without a mark were called inactive. Calls of active or inactive are those of the source. Rule as the data show it: active = growth inhibition above about 70%; inactive = the rest.

The nature of assay [1]: NCI Yeast Anticancer Drug Screen. Data for the rad50 strain (AID 155).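 Also: 0% = growth of vehicle-only cultures of the same strain.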 Particulars: S. cerevisiae rad50 strain growth inhibition; at 50.0 µM; stronger effect = higher value. The method, boiled down:
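Compounds were tested on a yeast strain with an engineered DNA damage repair alteration; the reported value is growth inhibition normalised to vehicle treatment.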

A short description of assay [2]: NCI Yeast Anticancer Drug Screen. Data for the mec2-1 strain (AID 157). Particulars: S. cerevisiae mec2-1 strain, at 50.0 µM, stronger effect = higher value. The method, boiled down: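 Readout is yeast growth inhibition, normalised to vehicle-treated controls, in the mec2-1 strain exposed to compound.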
Assay [3] is described as follows: NCI Yeast Anticancer Drug Screen. Data for the sgs1 mgt1 strain (AID 161).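 Also: 0% = growth of cultures given vehicle only.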 Particulars: S. cerevisiae sgs1 mgt1 strain, at 50.0 µM, stronger effect = higher value. In short, it runs like this:
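Yeast cells carrying a defined DNA-repair defect were exposed to test compounds. Growth inhibition was measured relative to vehicle-treated controls.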

A short description of assay [4]: NCI Yeast Anticancer Drug Screen. Data for the cln2 rad14 strain (AID 165).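 Also: 0% = growth equal to vehicle treated cultures.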 Particulars: S. cerevisiae cln2 rad14 strain, at 50.0 µM, stronger effect = higher value. In short, it runs like this: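 Relative to vehicle controls, growth inhibition of compound-treated cln2 rad14 yeast was recorded.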
The nature of assay [5]: NCI Yeast Anticancer Drug Screen. Data for the bub3 strain (AID 167). Conditions: S. cerevisiae bub3 mutant strain, at 50.0 µM, stronger effect = higher value. In short, it runs like this: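 Growth of a checkpoint-deficient yeast mutant is measured after compound exposure. Values represent inhibition relative to vehicle.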
A short description of assay [6]: NCI Yeast Anticancer Drug Screen. Data for the mlh1 rad18 strain (AID 175). Conditions: S. cerevisiae mlh1 rad18 strain growth inhibition; at 50.0 µM; stronger effect = higher value. The method, boiled down:
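Test agents were incubated with a yeast strain of defined genotype (DNA damage repair defect). Inhibition of growth was derived by comparison with vehicle-exposed cultures.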

For `NC(=O)c1csc(C2OC3COP(=O)(O)OC3C2O)n1` (configuration not stated), the growth inhibition is -21.1% in assay [1]; -26.2% in assay [2]; -38.6% in assay [3]; -5.65% in assay [4]; -29.1% in assay [5]; -28.9% in assay [6].

Turning to `O=C(Nc1ccccc1)Oc1ccc(C2CCCCC2)cc1`, the growth inhibition is 14.7% in assay [1]; 22.1% in assay [2]; 8.2% in assay [3]; 0.95% in assay [4]; 23.3% in assay [5]; 54.6% in assay [6].

With `CCOC(=O)C(C)CC(C)C(=O)OCC` (configuration not stated), the growth inhibition was 20.6% in assay [1]; -26% in assay [2]; -19.3% in assay [3]; -2.85% in assay [4]; 9.9% in assay [5]; 2.5% in assay [6].

In the case of `CCC1(CC)C(=O)C(CC)(CC)C1=O`, the growth inhibition in assay [1] is 44.5%; in assay [2], 28.1%; in assay [3], 38%; in assay [4], 20.9%; in assay [5], 39.1%; in assay [6], 6.55%.

In the case of `O=C(/C=C/c1cccs1)c1ccc(Cl)s1`, the growth inhibition in assay [1] is -18.3%; in assay [2] it was -33.3%; in assay [3], -2.55%; in assay [4], -7.45%; in assay [5], -6.5%; in assay [6] it was 0.2%.

Take `CC12CC3CC(C)(C1)CC(CN=C(N)CS)(C3)C2`: the growth inhibition in assay [1] was 98.9% (active); in assay [2] it was 99.5% (active); in assay [3], 99.5% (active); in assay [4] it was 99.2% (active); in assay [5], 99.2% (active); in assay [6], 99.3% (active).

For `CN(C)C(=O)C1OC1(C)c1ccccc1` (configuration not stated), the growth inhibition is -7.75% in assay [1]; -5.25% in assay [2]; -3.35% in assay [3]; -20.9% in assay [4]; -1.3% in assay [5]; -7.95% in assay [6].

On to `CNc1cccc2c1C(C)C[C@]1(C)C(=O)Nc3ccccc3[C@H]21` (some centres not stated), for which the growth inhibition in assay [1] is -36.5%; in assay [2], -19.7%; in assay [3] it was -22.6%; in assay [4], -31.1%; in assay [5], -35.8%; in assay [6] it was -80.3%.

On to `O=C(Nc1cccc(Cl)c1Cl)Oc1cccc2ccccc12`, for which the growth inhibition was 21.4% in assay [1]; 5.15% in assay [2]; 12.4% in assay [3]; 8.65% in assay [4]; 24.5% in assay [5]; 16.4% in assay [6].

Regarding `O=C(O)C1[N-]CCNC1C(=O)O.[O]=[V][OH]` (configuration not stated), the growth inhibition in assay [1] is -10.7%; in assay [2], -2.4%; in assay [3] it was -4.6%; in assay [4] it was -16.9%; in assay [5] it was -2.25%; in assay [6], -5.05%.

As for `COc1c2c(cc3c1-c1c(cc4c(c1OC)OCO4)CC(C)C(C)C3)OCO2` (configuration not stated), the growth inhibition was 12.4% in assay [1]; 24.4% in assay [2]; 21% in assay [3]; 15.2% in assay [4]; 40.1% in assay [5]; 29.6% in assay [6].

For the compound `COc1cc(Br)c2ncccc2c1`, the growth inhibition in assay [1] was 1.75%; in assay [2] it was -0.6%; in assay [3], 3.85%; in assay [4], 4.05%; in assay [5], 2.2%; in assay [6], -14.5%.

For the compound `COc1ccc(C(=O)CC2=NC3NN(c4ccccc4)C(=O)C3=C2CC(=O)c2ccc(OC)cc2)cc1` (configuration not stated), the growth inhibition was 48.1% in assay [1]; 32.1% in assay [2]; 55.5% in assay [3]; 23.8% in assay [4]; -2.25% in assay [5]; 31.8% in assay [6].

In the case of `Cc1cc(OCC(=O)O)c(C)cc1Cl`, the growth inhibition in assay [1] was -21.6%; in assay [2], -17.1%; in assay [3], -12.5%; in assay [4], -0.25%; in assay [5], -7.5%; in assay [6], -13.6%.

On to `CSc1cc2c(cc1[N+](=O)[O-])C(=O)c1ccccc1-2`, for which the growth inhibition in assay [1] is -1.85%; in assay [2], 5.75%; in assay [3], 0.8%; in assay [4], 0.6%; in assay [5], 4.05%; in assay [6], 5.6%.

As for `O=C1CC(=O)C(Br)=C1Br`, the growth inhibition in assay [1] was 99.5% (active); in assay [2] it was 99.5% (active); in assay [3] it was 99.5% (active); in assay [4] it was 99.3% (active); in assay [5], 99.4% (active); in assay [6], 99.5% (active).

In the case of `CSc1ccc(NC(=O)COc2ccccc2)cc1`, the growth inhibition in assay [1] is 9.75%; in assay [2] it was 19.1%; in assay [3], 6.05%; in assay [4], -3.7%; in assay [5] it was 39.3%; in assay [6], 21.7%.

On to `CN(CC(=O)O)c1ccc([N+](=O)[O-])cc1[N+](=O)[O-]`, for which the growth inhibition in assay [1] was 8.75%; in assay [2], 8.55%; in assay [3], 10.4%; in assay [4], 52.9%; in assay [5], 26.4%; in assay [6], -1.15%.

Consider `O=C1c2ccccc2C(=O)N1CNc1ccccc1Cl`, for which the growth inhibition in assay [1] is 27.8%; in assay [2], 8.95%; in assay [3], 23.2%; in assay [4], 18.2%; in assay [5] it was 18.2%; in assay [6], 17.3%.

For `O=C(O)C1c2ccccc2C(C(=O)O)c2ccccc21` (configuration not stated), the growth inhibition was -6.4% in assay [1]; -2.25% in assay [2]; -4% in assay [3]; 19.9% in assay [4]; 13% in assay [5]; 31.8% in assay [6].

Take `O=C(CCC(=O)Nc1cccc([N+](=O)[O-])c1)CC(=O)c1ccc(Cl)cc1`: the growth inhibition in assay [1] was -26.6%; in assay [2], -4%; in assay [3], -7.9%; in assay [4] it was -25%; in assay [5], -12.1%; in assay [6], -23.3%.

With `CC(=O)Nc1cc(C(C)=O)ccc1C(C)=O`, the growth inhibition in assay [1] is -5.8%; in assay [2], -6.2%; in assay [3], 6%; in assay [4], 2.35%; in assay [5] it was -0.5%; in assay [6], 12.7%.

Turning to `CC(=O)Nc1ccn(C2OC(COC(C)=O)C(OC(C)=O)C(OC(C)=O)C2OC(C)=O)c(=O)n1` (configuration not stated), the growth inhibition was 0.3% in assay [1]; -14.3% in assay [2]; 2.45% in assay [3]; -12.1% in assay [4]; -4.3% in assay [5]; 5.55% in assay [6].

Regarding `FC(F)(F)c1cc(C2SCc3nc4ccccc4n32)cc(C(F)(F)F)c1` (configuration not stated), the growth inhibition in assay [1] was -5.25%; in assay [2] it was -23%; in assay [3], -7.9%; in assay [4] it was 6.95%; in assay [5] it was -4.35%; in assay [6], -17.4%.

`N=c1oc2ccccc2cc1-c1nc2ccccc2c(=O)[nH]1`: the growth inhibition was -1.75% in assay [1]; -3.25% in assay [2]; 4.5% in assay [3]; 11.7% in assay [4]; -13.4% in assay [5]; 17.3% in assay [6].

On to `COC(=O)c1ccccc1NN=Nc1ccccc1Cl`, for which the growth inhibition in assay [1] is 3.5%; in assay [2], -17.7%; in assay [3], -0.95%; in assay [4], 8.3%; in assay [5], 6.4%; in assay [6], 11.1%.

For the compound `O=C(O)C(=O)O.[Co+3].[NH-]C(Cc1ccccc1)C(=O)[O-].[NH-]CCN(CC[NH-])CC[NH-]` (configuration not stated), the growth inhibition was 28.2% in assay [1]; 15.8% in assay [2]; 8.8% in assay [3]; 22.6% in assay [4]; 2.7% in assay [5]; 25.6% in assay [6].

For the compound `COc1cc2c3cc1Oc1c(OC)c(OC)cc4c1C(Cc1ccc(O)c(c1)Oc1ccc(cc1)CC3N(C)CC2)CN(C)C4` (configuration not stated), the growth inhibition was -17.6% in assay [1]; -37.9% in assay [2]; -3.6% in assay [3]; -17.4% in assay [4]; 3.35% in assay [5]; 25.1% in assay [6].

`Cc1ccc(S(=O)(=O)N2CCCC(=O)c3ccccc32)cc1`: the growth inhibition is -12.4% in assay [1]; 14.4% in assay [2]; -12.9% in assay [3]; 9.35% in assay [4]; 12.1% in assay [5]; 11.3% in assay [6].

As for `CC12CCCC=C1N(C=O)c1ccccc12` (configuration not stated), the growth inhibition in assay [1] is -6.1%; in assay [2], 26.3%; in assay [3], 14.7%; in assay [4], 11.6%; in assay [5], -28.1%; in assay [6] it was 16.8%.

With `CC1(C)C2CCC1(C)C1(C2)OC(CCl)CS1` (configuration not stated), the growth inhibition in assay [1] was 7.4%; in assay [2], -13.8%; in assay [3], 14.1%; in assay [4], 4.3%; in assay [5], 22.4%; in assay [6], 8.4%.

Regarding `CC(C)(C)OC(=O)c1cccc(Br)c1`, the growth inhibition in assay [1] is -8.1%; in assay [2] it was -12.8%; in assay [3], -4.55%; in assay [4], 15.2%; in assay [5] it was 12.8%; in assay [6] it was 11.1%.

For `COc1ccc(OC(=O)Nc2ccc(OC)cc2Cl)cc1`, the growth inhibition in assay [1] was 3%; in assay [2] it was 5.75%; in assay [3], 7.05%; in assay [4], 12.6%; in assay [5], 24.7%; in assay [6], 7.7%.

Consider `C[C@@]1(NC(=O)Cc2ccccc2)C(=O)N2CCS[C@@]21c1ccccc1`, for which the growth inhibition in assay [1] was 0.4%; in assay [2], 0.8%; in assay [3], -20.6%; in assay [4] it was -3.2%; in assay [5] it was 12.8%; in assay [6], 1.95%.

With `C=CCCCCCCCCCCC`, the growth inhibition is -11.3% in assay [1]; -11.2% in assay [2]; -14.1% in assay [3]; 11.7% in assay [4]; 1.95% in assay [5]; -4.9% in assay [6].

On to `NC(=O)c1ncn(C2OC(CO)C(O)C2O)c1C(N)=O` (configuration not stated), for which the growth inhibition was -7.6% in assay [1]; -24.8% in assay [2]; -12.5% in assay [3]; -4.9% in assay [4]; -0.3% in assay [5]; -24.6% in assay [6].

In the case of `CN(C)c1ccc(/C=C(\C#N)c2ccc(F)cc2F)cc1`, the growth inhibition is 0.4% in assay [1]; -2.75% in assay [2]; -3.4% in assay [3]; -9.05% in assay [4]; -5.25% in assay [5]; -23.9% in assay [6].
